The text below walks through data of ChEMBL document CHEMBL4513146, “CO-ADD screening of Karazin Kharkiv National University (Ukraine) compounds”.

Structures are written as SMILES. Measured potencies and affinities stand elsewhere.

The test system of one test is Klebsiella pneumoniae. To be noted: Concentration 32 ug.mL-1;; ASSAY_TEST Inhibition of Bacterial Growth; detection method Absorption (OD600); MEDIA CAMHB; plate type 384well; NBS; CORNING #3640; time 18 hr.
The next test relates to Candida albicans. To be noted: Concentration 32 ug.mL-1; ASSAY_TEST Inhibition of Fungal Growth; detection method Absorption (OD530).
The test system of a further test is Cryptococcus neoformans. The conditions noted are these: Concentration 32 ug.mL-1; ASSAY_TEST Inhibition of Fungal Growth; detection method Resazurin; Absorption (OD600-OD570); plate type 384well; NBS; CORNING #3640. Background: Alamar Blue is a resazurin reagent that responds to reducing activity.

One may read the Inhibition as the drop in the measured response relative to a control, in per cent. As for `CCCN(C)c1nccn2c(=O)n(CC(=O)Nc3cccc(SC)c3)nc12`, the figures for the Inhibition in the test with Klebsiella pneumoniae, with Candida albicans and in the test with Cryptococcus neoformans were 8.64%, 8.61% and -6.21%, respectively.

With `COc1ccc(CN(c2ccc(OC)cc2)S(=O)(=O)c2ccc3nnc(C)n3c2)cc1`, the Inhibition with Klebsiella pneumoniae is given as 9.27%; in the test on Candida albicans, 0.4%; in the test with Cryptococcus neoformans it was -1.1%.

In the case of `Cc1cccc(NC(=O)CSc2nnc3c4cc(-c5ccccc5)nn4ccn23)c1C`, the Inhibition in the test with Klebsiella pneumoniae is reported as 7.23%; in the test with Candida albicans, 5.25%; in the test with Cryptococcus neoformans, -12.53%.

For the compound `Cc1ccc(NC(=O)Cn2nc3ccc(SC4CCCCC4)nn3c2=O)cc1`, the Inhibition in the test with Klebsiella pneumoniae is -2.92%; with Candida albicans it was 2.85%; in the test on Cryptococcus neoformans it was -17.59%.

Take `COc1ccccc1N1CCN(C(=O)CSc2nnc3c(=O)n(-c4ccccc4)ccn23)CC1`: the values for the Inhibition with Klebsiella pneumoniae, in the test with Candida albicans and in the test with Cryptococcus neoformans were 9.27%, 1.3% and -12.92%, respectively.

As to `CC(C)NC(=O)Cn1nc2n(Cc3ccco3)c(=O)c3sccc3n2c1=O`, the Inhibition is on record as 9.3% in the test on Klebsiella pneumoniae, 0.87% in the test on Candida albicans and -5.24% in the test with Cryptococcus neoformans.

Regarding `CC(=O)c1cccc(NC(=O)Cn2nc3c(N4CCN(c5ccccc5C)CC4)nccn3c2=O)c1`, the figures for the Inhibition with Klebsiella pneumoniae, in the test with Candida albicans and in the test with Cryptococcus neoformans were 15.26%, 5.86% and -6.16%, respectively.

Consider `CCc1ccc(N(Cc2ccccc2)S(=O)(=O)c2cccn3cnnc23)cc1`, for which the Inhibition with Klebsiella pneumoniae is 1.9%; in the test with Candida albicans, 2.34%; in the test on Cryptococcus neoformans it was -3.81%.

On to `CSc1cccc(NC(=O)Cn2nc3c4c5c(sc4ncn3c2=O)CCCC5)c1`, for which the Inhibition in the test on Klebsiella pneumoniae was -0.84%; in the test on Candida albicans, 7.75%; in the test with Cryptococcus neoformans, -24.58%.

As for `CCOc1ccc(NC(=O)Cn2nc3c4cc(-c5ccc(C)cc5)nn4ccn3c2=O)cc1`, the results for the Inhibition with Klebsiella pneumoniae, with Candida albicans and with Cryptococcus neoformans were 14.64%, 1.16% and -37.08%, respectively.

With `CCOc1ccc(NC(=O)Cn2nc3c(N4CCCC(C)C4)nccn3c2=O)cc1` (stereo not drawn), the results for the Inhibition in the test on Klebsiella pneumoniae, with Candida albicans and in the test with Cryptococcus neoformans were 13.07%, 0.78% and -15.46%, respectively.

Regarding `CCCCc1ccc(NC(=O)Cn2nc3c(N4CCSCC4)nc4ccccc4n3c2=O)cc1`, the figures for the Inhibition with Klebsiella pneumoniae, in the test on Candida albicans and with Cryptococcus neoformans were 15.26%, -0.87% and -24.44%, respectively.

As to `COC(=O)c1sccc1NC(=O)Cn1nc2c(Oc3ccc(C)cc3)nc3ccccc3n2c1=O`, the Inhibition was 13.09% in the test on Klebsiella pneumoniae, 3.6% in the test with Candida albicans and -31.95% with Cryptococcus neoformans.

`Cc1cc(NC(=O)CSc2nc3ccccc3n3cnnc23)ccc1Br`: the values for the Inhibition in the test on Klebsiella pneumoniae, with Candida albicans and in the test with Cryptococcus neoformans were 14.4%, 4.71% and -40.95%, respectively.

Turning to `CCc1ccc(N(Cc2ccc(C)cc2)S(=O)(=O)c2cccn3c(CC)nnc23)cc1`, the figures for the Inhibition in the test with Klebsiella pneumoniae, in the test with Candida albicans and in the test with Cryptococcus neoformans were 2.26%, 5.38% and -7.79%, respectively.

In the case of `Cc1ccc(C)c(C(=O)CSc2nnc3c(=O)n(-c4ccc(F)c(F)c4)ccn23)c1`, the Inhibition in the test on Klebsiella pneumoniae was 16.06%; in the test with Candida albicans, 4.02%; in the test on Cryptococcus neoformans, -10.11%.

For `CCC(Sc1nnc2c(=O)n(-c3cccc(OC)c3)ccn12)C(=O)Nc1cc(OC)cc(OC)c1` (stereo not drawn), the results for the Inhibition in the test with Klebsiella pneumoniae, in the test on Candida albicans and with Cryptococcus neoformans were 9.6%, -0.37% and -13.16%, respectively.

Turning to `CCCN(C)c1nccn2c(=O)n(CC(=O)Nc3ccc(F)cc3)nc12`, the Inhibition with Klebsiella pneumoniae is 16.44%; with Candida albicans, 1.98%; with Cryptococcus neoformans, -8.83%.

Take `Cc1ccc(-c2cc3c4nn(CC(=O)Nc5cccc(Br)c5)c(=O)n4ccn3n2)cc1`: the Inhibition with Klebsiella pneumoniae is recorded as 10.81%; in the test on Candida albicans it was 6.28%; with Cryptococcus neoformans, -43.73%.

For `CCc1ccc(N(Cc2ccc(Cl)cc2)S(=O)(=O)c2cccn3c(C)nnc23)cc1`, the figures for the Inhibition in the test with Klebsiella pneumoniae, in the test on Candida albicans and in the test with Cryptococcus neoformans were -1.79%, 3.63% and -5.55%, respectively.

For the compound `O=C(Cn1nc2ccc(SC3CCCCC3)nn2c1=O)Nc1ccc2c(c1)OCO2`, the figures for the Inhibition in the test with Klebsiella pneumoniae, in the test on Candida albicans and in the test on Cryptococcus neoformans were -18.44%, 1.48% and -3.38%, respectively.
